Experimental data from the supplement of paper PMC11732987, “Enantioselective OTUD7B fragment discovery through chemoproteomics screening and high-throughput optimisation” (Communications Chemistry, 2025).
Values without a mark were called inactive.

Columns and labels:
Test in all cases: log2 ratio of Biotin-Ahx-Ub-VS probe labelling (fragment/DMSO); higher = less target engagement (more negative = stronger competition), active = hit call of the paper (q ≤ 0.05, log2 ratio ≤ -1)
Details in all cases: compound concentration: 200 uM; treatment time: 3 h
[1] = target: T1, OTUD6B (UniProt Q8N6M0)
T1 sequence (whole entry): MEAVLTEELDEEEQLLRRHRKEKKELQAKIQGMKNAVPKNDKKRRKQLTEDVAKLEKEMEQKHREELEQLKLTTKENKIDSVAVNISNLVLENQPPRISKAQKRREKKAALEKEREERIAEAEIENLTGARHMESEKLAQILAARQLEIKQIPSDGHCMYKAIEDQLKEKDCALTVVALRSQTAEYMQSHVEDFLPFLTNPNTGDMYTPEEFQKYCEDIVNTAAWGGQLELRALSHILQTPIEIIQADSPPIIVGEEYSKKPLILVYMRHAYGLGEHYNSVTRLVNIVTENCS
Summary of the method: (§1)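 Using Biotin-Ahx-Ub-VS at 0.5 µM final for 1 h, DUBs were labelled in HEK293T lysate (495 µg per sample) that had first been treated in triplicate with fragment at 200 µM or vehicle for 3 h. NeutrAvidin enrichment, LysC and trypsin digestion and diaPASEF LC-MS/MS followed. Spectronaut label-free quantities were global-median-normalised. Values are average log2 fragment/vehicle ratios by unpaired t-test, using proteins with ≥2 unique peptides.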

[2] = target: T2, OTUD7B (UniProt Q6GQQ9)
T2 sequence (whole entry): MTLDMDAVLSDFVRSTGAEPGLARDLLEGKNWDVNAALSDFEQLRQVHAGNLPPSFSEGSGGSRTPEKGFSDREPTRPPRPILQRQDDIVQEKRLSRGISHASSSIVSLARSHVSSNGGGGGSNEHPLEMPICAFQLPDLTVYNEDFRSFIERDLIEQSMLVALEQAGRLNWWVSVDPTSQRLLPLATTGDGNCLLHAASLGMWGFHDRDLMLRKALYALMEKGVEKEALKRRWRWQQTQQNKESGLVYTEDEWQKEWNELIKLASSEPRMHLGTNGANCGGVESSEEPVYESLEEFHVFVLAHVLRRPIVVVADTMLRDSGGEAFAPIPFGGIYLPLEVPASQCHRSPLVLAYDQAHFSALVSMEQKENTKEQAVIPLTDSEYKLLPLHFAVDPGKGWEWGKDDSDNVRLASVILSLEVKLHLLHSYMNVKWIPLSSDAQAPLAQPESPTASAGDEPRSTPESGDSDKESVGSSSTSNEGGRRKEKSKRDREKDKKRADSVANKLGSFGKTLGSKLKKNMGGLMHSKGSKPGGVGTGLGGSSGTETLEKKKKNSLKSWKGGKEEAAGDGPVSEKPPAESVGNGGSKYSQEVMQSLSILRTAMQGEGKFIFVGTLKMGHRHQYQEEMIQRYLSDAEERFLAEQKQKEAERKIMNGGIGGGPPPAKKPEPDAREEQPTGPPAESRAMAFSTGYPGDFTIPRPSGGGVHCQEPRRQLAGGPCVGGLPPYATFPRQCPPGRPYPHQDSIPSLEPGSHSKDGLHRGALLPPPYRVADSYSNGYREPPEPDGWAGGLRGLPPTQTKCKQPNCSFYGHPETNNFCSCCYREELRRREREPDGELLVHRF
Summary of the method: as §1

[3] = target: PRPF8 (UniProt Q6P2Q9)
Summary of the method: as §1

[4] = target: T3, PSMD7 (UniProt P51665)
T3 sequence (whole entry): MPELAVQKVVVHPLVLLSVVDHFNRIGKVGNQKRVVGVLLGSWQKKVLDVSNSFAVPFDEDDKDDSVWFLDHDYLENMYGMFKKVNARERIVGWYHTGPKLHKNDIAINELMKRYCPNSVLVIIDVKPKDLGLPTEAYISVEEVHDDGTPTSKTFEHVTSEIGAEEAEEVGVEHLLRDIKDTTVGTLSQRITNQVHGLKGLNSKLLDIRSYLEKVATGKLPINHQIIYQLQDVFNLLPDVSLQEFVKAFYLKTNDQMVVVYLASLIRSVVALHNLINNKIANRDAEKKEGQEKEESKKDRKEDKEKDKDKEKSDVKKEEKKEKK
Summary of the method: as §1

[5] = target: UCHL1 (UniProt P09936)
Summary of the method: as §1

[6] = target: T4, UCHL3 (UniProt P15374)
T4 sequence (whole entry): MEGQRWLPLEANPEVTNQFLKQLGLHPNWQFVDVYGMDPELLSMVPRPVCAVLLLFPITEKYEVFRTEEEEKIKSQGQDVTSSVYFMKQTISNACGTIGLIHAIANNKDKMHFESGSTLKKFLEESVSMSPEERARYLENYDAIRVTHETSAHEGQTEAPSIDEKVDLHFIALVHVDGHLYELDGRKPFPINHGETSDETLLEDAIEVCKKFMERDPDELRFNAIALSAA
Summary of the method: as §1

[7] = target: T5, UCHL5 (UniProt Q9Y5K5)
T5 sequence (whole entry): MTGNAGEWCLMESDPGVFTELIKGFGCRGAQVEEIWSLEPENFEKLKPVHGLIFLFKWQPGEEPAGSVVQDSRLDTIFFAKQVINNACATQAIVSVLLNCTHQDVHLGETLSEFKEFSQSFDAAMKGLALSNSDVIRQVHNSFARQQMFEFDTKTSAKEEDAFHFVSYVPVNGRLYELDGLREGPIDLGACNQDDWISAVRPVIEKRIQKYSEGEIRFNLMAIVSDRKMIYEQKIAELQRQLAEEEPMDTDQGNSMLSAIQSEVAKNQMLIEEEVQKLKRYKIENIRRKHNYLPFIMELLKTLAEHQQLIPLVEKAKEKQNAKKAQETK
Summary of the method: as §1

[8] = target: USP10 (UniProt Q14694)
Summary of the method: as §1

[9] = target: T6, USP15 (UniProt Q9Y4E8)
T6 sequence (whole entry): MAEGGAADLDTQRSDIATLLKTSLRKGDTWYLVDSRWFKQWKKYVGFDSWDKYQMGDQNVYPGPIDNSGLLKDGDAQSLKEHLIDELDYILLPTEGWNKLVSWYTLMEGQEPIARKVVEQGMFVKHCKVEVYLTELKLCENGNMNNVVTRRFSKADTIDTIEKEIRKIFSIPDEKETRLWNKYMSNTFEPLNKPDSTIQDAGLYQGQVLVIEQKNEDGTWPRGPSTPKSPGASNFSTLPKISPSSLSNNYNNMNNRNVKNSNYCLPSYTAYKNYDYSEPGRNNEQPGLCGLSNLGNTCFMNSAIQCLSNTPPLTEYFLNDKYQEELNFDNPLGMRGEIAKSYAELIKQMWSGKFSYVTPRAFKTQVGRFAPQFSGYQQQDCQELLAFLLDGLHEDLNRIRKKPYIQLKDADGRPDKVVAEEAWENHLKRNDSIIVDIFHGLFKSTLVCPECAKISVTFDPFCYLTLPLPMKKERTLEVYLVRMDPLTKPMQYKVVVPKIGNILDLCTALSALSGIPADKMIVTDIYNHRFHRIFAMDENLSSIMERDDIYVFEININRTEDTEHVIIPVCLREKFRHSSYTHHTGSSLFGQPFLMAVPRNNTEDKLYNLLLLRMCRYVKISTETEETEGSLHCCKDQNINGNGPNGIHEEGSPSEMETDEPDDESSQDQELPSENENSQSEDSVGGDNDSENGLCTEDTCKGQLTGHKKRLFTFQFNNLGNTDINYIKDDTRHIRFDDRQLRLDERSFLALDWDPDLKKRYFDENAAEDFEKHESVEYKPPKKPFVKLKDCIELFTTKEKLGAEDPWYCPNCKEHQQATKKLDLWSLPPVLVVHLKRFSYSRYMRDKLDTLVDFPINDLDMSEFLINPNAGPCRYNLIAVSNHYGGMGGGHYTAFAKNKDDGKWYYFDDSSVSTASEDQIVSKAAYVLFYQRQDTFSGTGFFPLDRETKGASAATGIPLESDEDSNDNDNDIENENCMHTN
Summary of the method: as §1

UCHL1, sequence (P09936 whole entry, looked up): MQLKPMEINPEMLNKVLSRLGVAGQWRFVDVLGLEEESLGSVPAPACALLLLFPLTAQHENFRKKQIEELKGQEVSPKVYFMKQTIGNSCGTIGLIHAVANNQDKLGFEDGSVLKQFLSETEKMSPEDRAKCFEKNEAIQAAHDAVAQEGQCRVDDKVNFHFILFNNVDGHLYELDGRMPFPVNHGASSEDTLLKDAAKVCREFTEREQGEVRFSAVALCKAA
USP10, sequence (Q14694 whole entry): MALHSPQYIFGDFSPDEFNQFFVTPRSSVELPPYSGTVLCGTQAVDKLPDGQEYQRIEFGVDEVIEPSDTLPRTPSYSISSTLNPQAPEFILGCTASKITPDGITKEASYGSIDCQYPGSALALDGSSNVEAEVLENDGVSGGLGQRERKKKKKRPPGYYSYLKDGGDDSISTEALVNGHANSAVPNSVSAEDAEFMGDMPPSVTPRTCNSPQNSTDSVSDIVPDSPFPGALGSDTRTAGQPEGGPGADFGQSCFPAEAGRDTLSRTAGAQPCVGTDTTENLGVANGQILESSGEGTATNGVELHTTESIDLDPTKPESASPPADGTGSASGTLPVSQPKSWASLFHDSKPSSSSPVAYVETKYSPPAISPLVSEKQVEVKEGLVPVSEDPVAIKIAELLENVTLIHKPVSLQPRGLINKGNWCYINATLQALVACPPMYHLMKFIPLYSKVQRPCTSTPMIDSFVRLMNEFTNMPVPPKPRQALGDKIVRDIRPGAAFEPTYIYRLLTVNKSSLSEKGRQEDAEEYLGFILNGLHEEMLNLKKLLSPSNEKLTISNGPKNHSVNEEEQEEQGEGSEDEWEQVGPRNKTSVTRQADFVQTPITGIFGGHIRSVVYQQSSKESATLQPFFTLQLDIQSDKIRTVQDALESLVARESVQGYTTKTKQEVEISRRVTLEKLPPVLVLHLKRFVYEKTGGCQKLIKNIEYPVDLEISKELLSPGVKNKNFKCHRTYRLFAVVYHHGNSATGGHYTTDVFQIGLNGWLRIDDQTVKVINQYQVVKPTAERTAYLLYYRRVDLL

O=C(CCl)N[C@H]1CC[C@@H](CO)CC1
log2 ratio of Biotin-Ahx-Ub-VS probe labelling [1]: -0.662
log2 ratio of Biotin-Ahx-Ub-VS probe labelling [2]: -1.44 (active)
log2 ratio of Biotin-Ahx-Ub-VS probe labelling [3]: -0.24
log2 ratio of Biotin-Ahx-Ub-VS probe labelling [4]: -0.201
log2 ratio of Biotin-Ahx-Ub-VS probe labelling [5]: -2.47 (active)
log2 ratio of Biotin-Ahx-Ub-VS probe labelling [6]: -0.884
log2 ratio of Biotin-Ahx-Ub-VS probe labelling [7]: -0.9
log2 ratio of Biotin-Ahx-Ub-VS probe labelling [8]: -0.226
log2 ratio of Biotin-Ahx-Ub-VS probe labelling [9]: -0.938
